The list is not random: actives were taken first. Their share in the collection is about 4.2%.
S1P4 agonist: S1P4 receptor agonists, primary screen, cell-based | S1P4-expressing cell line, agonist reporter assay | Sphingosine 1-phosphate receptor 4 (Homo sapiens), O95977 | 220,000 compounds, 0.35% hits | activation, % at 4.98 µM; in the data active means activation above about 11%;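 further: 0% = DMSO vehicle and 100% = reference agonist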
Target sequence (O95977 whole entry, looked up): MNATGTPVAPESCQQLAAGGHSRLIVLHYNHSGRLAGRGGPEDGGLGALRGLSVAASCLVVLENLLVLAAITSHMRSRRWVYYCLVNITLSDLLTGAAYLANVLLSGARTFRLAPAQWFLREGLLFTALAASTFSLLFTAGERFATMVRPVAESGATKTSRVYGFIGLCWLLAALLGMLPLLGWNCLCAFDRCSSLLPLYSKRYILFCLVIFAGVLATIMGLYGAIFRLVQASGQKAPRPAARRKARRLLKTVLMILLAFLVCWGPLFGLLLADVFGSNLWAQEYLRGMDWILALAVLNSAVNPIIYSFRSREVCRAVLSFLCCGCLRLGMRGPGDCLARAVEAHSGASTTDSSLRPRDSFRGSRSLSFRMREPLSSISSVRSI
S1P4 antag: S1P4 receptor antagonists, primary screen, cell-based; 220,000 compounds, 0.26% hits; S1P4-expressing cells, antagonist mode, reporter read-out; AID 1510, 2009; Sphingosine 1-phosphate receptor 4 (Homo sapiens), O95977; inhibition, % at 4.98 µM; in the data active means inhibition above about 29%;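 further: 0% = wells stimulated with agonist and 100% = vehicle wells without agonist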
CHOP inhibitor: inhibitors of CHOP promoter induction, primary screen, cell-based, unfolded protein response, luciferase reporter. CHO-K1 CHOP-promoter luciferase, tunicamycin-induced, 15-18 h. inhibition, % at 10 µM. 220,000 compounds, 3.8% hits. AID 2732, 2010;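 active means compounds that reduced the stress-induced luciferase reporter signal by more than about 70% of percent inhibition, limit read from the data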;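 further: 0% = tunicamycin plus vehicle and 100% = wells without tunicamycin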
Hsp70 act: Hsp70 transcriptional activators, primary screen, cell-based, HeLa, Hsp70 promoter luciferase, luminescence, 10 µM. HeLa Hsp70 promoter luciferase reporter; scaled: vehicle 0, proteasome-inhibitor control 100%. 200,000 compounds, 0.04% hits. AID 1203, 2008. activation, % at 10 µM;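 active means activation above the mean across all tested compounds plus 3 SD, cutoff set per campaign, cut at about 5.5% in these data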;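 further: 100% = MG132 at 30 µM as the positive control and 0% = DMSO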
CHOP confirm: retest of CHOP induction inhibitors, confirmation, cell-based; 2,100 compounds, 45% hits; AID 504437, 2011; CHO-CHOP promoter luciferase reporter, tunicamycin-induced, luminescence; shares compounds with CHOP inhibitor; inhibition, % at 10 µM;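 active means mean of three repeat readings of reporter signal inhibition above a set limit, cut at about 70% in these data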;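 further: 0% = tunicamycin plus vehicle and 100% = wells lacking tunicamycin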
Starred values were filed as active, the others as inactive; · = not tested or not shown.

SMILES	S1P4 agonist	S1P4 antag	CHOP inhibitor	Hsp70 act	CHOP confirm
Cc1ccc(/C=N/NC(=O)CCCOc2ccc(Cl)cc2Cl)cc1	0.0	-18.4	99.6*	-0.1	105.6*
C=CCOc1ccc(CN(C)CC(=O)Nc2ccccc2[N+](=O)[O-])cc1	1.9	1.4	31.8	-0.3	·
Cc1ccc2nc(C(F)(F)F)c(C#N)c(N)c2c1	0.3	-27.9	53.8	-0.1	·
COc1ccc2c(C)nc(Nc3nc(C)c(C)c(=O)[nH]3)nc2c1	-7.2	-0.5	99.1*	0.1	106.2*
Cc1cccc(NC(=O)CSc2nnc(CSc3nc(C)cc(C)n3)o2)c1	0.8	-16.2	39.7	0.0	·
Cc1ccccc1N(C(=O)Cc1c[nH]c2ccccc12)C(C(=O)NC1CCCCC1)c1ccco1 (stereo unspecified)	0.9	-5.2	102.9*	-0.3	51.1
Cn1c(CCNC(=O)c2ccc(Cl)c(Cl)c2)nnc1SCc1ccc(Cl)c(Cl)c1	0.2	-25.8	99.5*	-0.2	51.7
Cc1ccc(Cn2c(SCC(=O)Nc3cc(C)on3)nc3ccccc3c2=O)cc1	-0.1	4.8	104.4*	0.0	123.7*
CC(=O)Nc1sc(N/N=C\c2ccccc2Cl)nc1-c1cccs1	1.2	-10.7	102.8*	-0.1	3.0
COc1ccc(N(C)S(=O)(=O)c2cccc(C(=O)Nc3ccc(OC)nc3)c2)cc1	0.3	6.3	34.2	-0.3	·
Cc1nc(SCC(=O)Nc2ccc(C)c(F)c2)c2oc3ccccc3c2n1	0.4	-2.9	101.9*	0.0	109.7*
COc1ccc(Br)cc1C(=O)Nc1ccc(C(=O)NCC(C)C)cc1	0.2	0.7	55.6	-0.3	·
Cc1ccc(C(=O)c2cc([N+](=O)[O-])ccc2N2CCOCC2)cc1C	0.5	-9.0	3.0	-0.3	·
CC1(C)c2ssc(=S)c2-c2ccccc2N1C(=O)c1ccco1	7.3	-0.9	98.5*	0.1	12.0
O=c1nc(Nc2ccc(OCc3ccccc3)cc2)sc2ncccc12	1.5	-14.9	101.7*	-0.1	-24.3
Cc1ccc(S(=O)(=O)NC2CCC(C(=O)O)CC2)cc1 (stereo unspecified)	-1.5	-6.4	14.1	-0.2	·
CC(C)CCn1c(N2CCN(c3cccc(Cl)c3)CC2)nc2c1c(=O)[nH]c(=O)n2C	0.7	-20.0	105.8*	-0.2	65.5
C=C(C)C1CC=C(C)/C(=N/NC(=O)COc2ccccc2C)C1 (stereo unspecified)	0.6	-3.4	56.7	-0.1	·
O=C(Cc1cccc2ccccc12)NC(NC(=S)Nc1ccccc1Cl)C(Cl)(Cl)Cl (stereo unspecified)	4.6	-7.1	104.4*	-0.4	-13.6
CCN(CC)C(=O)C(C)N(C#N)c1nc(SC)nc(N(C)C)n1 (stereo unspecified)	-1.2	14.1	11.6	-0.2	·
Cc1ccc(Cl)cc1NC(=O)C1CCCN(S(=O)(=O)c2c(C)noc2C)C1 (stereo unspecified)	-1.8	-4.8	1.3	-0.3	·
Cc1ccc(C(O)P(=O)(OC2CCCCC2)OC2CCCCC2)cc1 (stereo unspecified)	1.4	-7.6	26.8	0.0	·
COc1ccc(Cl)cc1NC(=O)c1cc(-c2cc(C)ccc2O)n[nH]1	-0.9	-7.1	100.2*	·	-9.1
COC(=O)CN1C(=S)N(Cc2ccccc2)C(=O)C1CC(=O)Nc1ccc(Br)cc1 (stereo unspecified)	-0.1	7.6	102.1*	-0.4	97.8*
Cc1ccc(C(C(=O)NC2CCCCC2)N(C(=O)Cc2c[nH]c3ccccc23)c2ccccc2C)o1 (stereo unspecified)	-0.5	-1.9	100.0*	-0.3	86.1*
SMILES	S1P4 agonist	S1P4 antag	CHOP inhibitor	Hsp70 act	CHOP confirm
CN(CC(O)COc1ccc(OCC(O)CN(C)C2CCCCC2)cc1)C1CCCCC1 (stereo unspecified)	-1.1	0.5	21.8	0.0	·
CCOC(=O)c1nn(-c2ccc(OC)cc2)c(=O)c2c(N)scc12	-1.1	7.9	19.1	-0.1	·
Cc1cc(C)cc(NC(=O)/C(C#N)=C/c2cn(CC(=O)NCc3ccco3)c3ccccc23)c1	7.8	-4.0	106.0*	-0.4	105.6*
CCOC(=O)c1c(N)sc(C(=O)Nc2ccccc2)c1C	0.1	3.6	-21.1	-0.4	·
CCC(CC)c1nnc(NC(=O)c2c(C)nn(Cc3ccccc3Cl)c2C)s1	1.2	-14.0	105.0*	-0.2	89.9*
Cc1cc(C)nc(NC(=O)c2ccc([N+](=O)[O-])o2)n1	-2.8	-3.7	22.4	-0.2	·
COc1ccc2nc(Nc3nc(CSc4nc5ccccc5[nH]4)cc(=O)[nH]3)nc(C)c2c1	0.5	-3.9	102.5*	-0.4	102.8*

Screens deposited in PubChem by several laboratories.
